For test [1], the target named is Bile acid receptor (Homo sapiens) (UniProt Q96RI1). Briefly: ATG_IR1_CIS: Attagene CIS-FACTORIAL HepG2 Assay for human Nuclear Receptor Subfamily 1 Group H Member 4 (NR1H4), IR1 submotif (AID 2282946). The note with it: IR1 reporter transcription, actives raise or lower the signal. In short, it runs like this:
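HepG2 cells transiently transfected with multiplexed cis-element reporter units read endogenous transcription factor activity. After 24 h compound exposure, reporter mRNA was quantified by RT-PCR, fluorescent labelling, HpaI digestion and capillary electrophoresis; bidirectional fitting versus DMSO baseline.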

The nature of test [2]: ATG_GRE_CIS: Attagene CIS-FACTORIAL HepG2 Assay for human Glucocorticoid Response Elements (GRE) (AID 2282947). As to conditions: HepG2 GRE cis-reporter, Attagene multiplex mRNA; actives raise or lower the signal. In short, it runs like this:
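Reporter transcripts read by RT-PCR with capillary electrophoresis fluorescence after a 24 h chemical exposure of HepG2 cells transiently transfected with multiple cis-element reporter units. Gain or loss fitted against DMSO.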

Test [3] can be described thus: ATG_ISRE_CIS: Attagene CIS-FACTORIAL HepG2 Assay for human Interferon Regulatory Factor 1 (IRF1) binding to an Interferon-Stimulated Response Element (ISRE) (AID 2282948). The note with it: HepG2 ISRE cis-reporter (Attagene), mRNA transcription readout; actives raise or lower the signal. In short, it runs like this:
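Multiplexed mRNA reporter readout in human liver HepG2 cells: cis-element-driven reporters transfected, compound added for 24 h, transcripts amplified, fluorescently labelled and sized by capillary electrophoresis; curve fitting bidirectional against DMSO.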

Test [4] in a line: ATG_M_32_CIS: Attagene CIS-FACTORIAL HepG2 Assay for M32 Transcription Factor (Internal Marker) (AID 2282949).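 Further: background control marker of the multiplexed CIS panel rather than a real target.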 The note with it: HepG2 Attagene cis-factorial M32 reporter, mRNA; actives raise or lower the signal. In short, it runs like this:
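HepG2 human liver cells transiently transfected with cis-promoter-driven multiple reporter transcription units, dosed 24 h. Reporter mRNA quantified by RT-PCR, FAM-labelled primer extension, HpaI digest and capillary electrophoresis; bidirectional fit versus DMSO baseline.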

The nature of test [5]: ATG_M_06_CIS: Attagene CIS-FACTORIAL HepG2 Assay for M06 Transcription Factor (Internal Marker) (AID 2282950). The note with it: HepG2 Attagene CIS-FACTORIAL M06 internal marker reporter; actives raise or lower the signal. The procedure, abridged: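 One of many multiplexed endpoints: HepG2 reporter mRNA after 24 h dosing, detected by RT-PCR and capillary electrophoresis fluorescence; gain or loss of signal analysed against DMSO.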

For test [6], the target named is Hypoxia-inducible factor 1-alpha (Homo sapiens) (UniProt Q16665). Briefly: ATG_HIF1a_CIS: Attagene CIS-FACTORIAL HepG2 Assay for human Hypoxia Inducible Factor 1 (HIF1A) (AID 2282951). As to conditions: HepG2 Attagene cis-factorial HIF1a reporter transcription; actives raise or lower the signal. The procedure, abridged: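 Cis-element reporter constructs were transiently transfected into HepG2 cells, which were treated for 24 h; reporter RNA was reverse-transcribed, amplified, labelled and resolved by capillary electrophoresis.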
Chain of Hypoxia-inducible factor 1-alpha (Homo sapiens) (Q16665 whole entry, looked up): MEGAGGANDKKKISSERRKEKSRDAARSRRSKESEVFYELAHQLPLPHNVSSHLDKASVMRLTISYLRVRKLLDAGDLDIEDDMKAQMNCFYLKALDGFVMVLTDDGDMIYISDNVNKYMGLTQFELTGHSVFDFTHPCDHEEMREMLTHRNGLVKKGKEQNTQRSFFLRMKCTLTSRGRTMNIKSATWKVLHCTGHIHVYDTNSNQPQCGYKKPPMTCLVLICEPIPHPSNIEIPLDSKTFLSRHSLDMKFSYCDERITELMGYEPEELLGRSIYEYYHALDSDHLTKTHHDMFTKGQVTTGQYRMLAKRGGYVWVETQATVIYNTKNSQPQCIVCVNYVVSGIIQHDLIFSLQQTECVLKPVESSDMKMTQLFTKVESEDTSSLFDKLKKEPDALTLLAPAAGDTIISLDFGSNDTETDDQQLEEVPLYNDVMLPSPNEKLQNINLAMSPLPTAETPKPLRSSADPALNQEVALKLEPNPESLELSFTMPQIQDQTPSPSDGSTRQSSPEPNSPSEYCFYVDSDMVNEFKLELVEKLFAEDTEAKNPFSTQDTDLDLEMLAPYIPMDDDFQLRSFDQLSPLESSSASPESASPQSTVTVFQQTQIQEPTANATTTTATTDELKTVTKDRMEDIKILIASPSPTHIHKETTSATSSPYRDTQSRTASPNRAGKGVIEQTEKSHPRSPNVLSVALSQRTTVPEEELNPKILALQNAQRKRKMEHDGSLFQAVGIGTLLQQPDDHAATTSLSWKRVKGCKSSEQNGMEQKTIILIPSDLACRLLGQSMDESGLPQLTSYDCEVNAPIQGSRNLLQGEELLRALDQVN

Test [7] addresses Hepatocyte nuclear factor 6 (Homo sapiens) (UniProt Q9UBC0). Briefly: ATG_HNF6_CIS: Attagene CIS-FACTORIAL HepG2 Assay for human Hepatocyte Nuclear Factor 6 (HNF6) (AID 2282952). The note with it: HepG2 Attagene cis-factorial HNF6 reporter transcription; actives raise or lower the signal. In short, it runs like this:
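Endogenous factor activity read in transiently transfected HepG2 via promoter-regulated reporter transcripts. RNA harvested 24 h post-dosing, reverse-transcribed, PCR-amplified, FAM-labelled, HpaI-digested and resolved by capillary electrophoresis; fitted in both directions against DMSO.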

Test [8] deals with Heat shock factor protein 1 (Homo sapiens) (UniProt Q00613). As to the kind of experiment: ATG_HSE_CIS: Attagene CIS-FACTORIAL HepG2 Assay for human Heat Shock Transcription Factor 1 (HSE) (AID 2282953). As to conditions: HepG2 HSE cis-reporter, Attagene RNA transcription; actives raise or lower the signal. In short, it runs like this:
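Using HepG2 with transfected cis-driven reporter constructs, compound effects on endogenous factor activity are scored as reporter mRNA change at 24 h. Detection: RT-PCR, HpaI digestion, capillary electrophoresis; bidirectional fitting to DMSO.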

Test [9] is described as follows: ATG_MRE_CIS: Attagene CIS-FACTORIAL HepG2 Assay for human Metal Responsive Element (MRE) (AID 2282954). As to conditions: HepG2 MRE cis-reporter transcription, Attagene multiplex; actives raise or lower the signal. The procedure, abridged: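 Endogenous MRE-dependent transcription read as reporter mRNA in transiently transfected human HepG2 cells at 24 h. RNA reverse-transcribed, PCR-amplified, labelled and resolved by capillary electrophoresis; gain or loss relative to DMSO.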

In test [10] the target is Paired box protein Pax-6 (Homo sapiens) (UniProt P26367). As to the kind of experiment: ATG_Pax6_CIS: Attagene CIS-FACTORIAL HepG2 Assay for human Paired Box 6 (PAX6) (AID 2282956). As to conditions: HepG2 CIS-FACTORIAL PAX6 reporter transcription, RNA readout; actives raise or lower the signal. In short, it runs like this: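 Fluorescent RT-PCR products separated by capillary electrophoresis report PAX6-linked promoter mRNA in HepG2 cells 24 h post-dose. Curves fitted bidirectionally, DMSO as negative control.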
Chain of Paired box protein Pax-6 (Homo sapiens) (P26367 whole entry, looked up): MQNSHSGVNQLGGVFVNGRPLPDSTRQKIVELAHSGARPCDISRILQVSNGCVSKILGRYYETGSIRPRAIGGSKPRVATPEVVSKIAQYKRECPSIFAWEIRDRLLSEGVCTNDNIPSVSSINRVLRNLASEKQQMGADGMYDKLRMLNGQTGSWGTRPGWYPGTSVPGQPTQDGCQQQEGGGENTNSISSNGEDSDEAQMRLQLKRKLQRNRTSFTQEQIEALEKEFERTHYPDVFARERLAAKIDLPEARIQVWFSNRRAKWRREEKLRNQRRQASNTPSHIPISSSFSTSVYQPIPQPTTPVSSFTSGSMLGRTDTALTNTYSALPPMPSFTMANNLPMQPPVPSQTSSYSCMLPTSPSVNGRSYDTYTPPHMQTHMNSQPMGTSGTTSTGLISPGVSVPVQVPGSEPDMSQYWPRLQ

The nature of test [11]: ATG_PXRE_CIS: Attagene CIS-FACTORIAL HepG2 Assay for human Pregnane X Receptor Element (PXRE) (AID 2282957). As to conditions: HepG2 Attagene CIS-FACTORIAL PXRE reporter, mRNA; actives raise or lower the signal. In short, it runs like this: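 Reporter transcripts under endogenous PXR-responsive cis-regulation quantified from total RNA of transfected HepG2 cells 24 h post-dosing, via RT-PCR with fluorescent primer extension and capillary electrophoresis. Gain or loss of signal fitted against DMSO baseline.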

Test [12] is described as follows: ATG_RORE_CIS: Attagene CIS-FACTORIAL HepG2 Assay for human RAR-related Orphan Receptor Element (RORE) (AID 2282959). As to conditions: HepG2 Attagene cis-factorial RORE reporter, mRNA; actives raise or lower the signal. The procedure, abridged: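 Transfect HepG2 with MRTUs; treat 24 h; extract RNA; RT with oligo(dT); PCR with reporter-specific primers; 6-FAM primer extension; HpaI digest 2 h at 37 C; capillary electrophoresis. Fit vs DMSO, bidirectional.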

Test [13] is described as follows: ATG_Sox_CIS: Attagene CIS-FACTORIAL HepG2 Assay for human SRY-box transcription factor (SOX) (AID 2282960). The note with it: HepG2 Attagene cis-factorial SOX reporter, mRNA; actives raise or lower the signal. The procedure, abridged: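 Fluorescence-labelled cDNA fragments from reporter transcripts, sized by CE, give the signal. Cells: HepG2, transiently transfected with cis-regulated reporter units. Exposure 24 h; DMSO negative control; bidirectional curve fitting.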

Test [14] deals with Transcription factor Sp1 (Homo sapiens) (UniProt P08047). As to the kind of experiment: ATG_Sp1_CIS: Attagene CIS-FACTORIAL HepG2 Assay for human Specificity Protein 1 (Sp1) (AID 2282961). The note with it: HepG2 Sp1 cis-reporter transcription, actives raise or lower the signal. In short, it runs like this: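 Chemicals are dosed onto HepG2 cells transfected with multiple cis-promoter reporter constructs, and after 24 h reporter RNA is reverse-transcribed, PCR-amplified and resolved by capillary electrophoresis for fluorescence quantitation; activity is scored up or down against DMSO.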
Chain of Transcription factor Sp1 (Homo sapiens) (P08047 whole entry, looked up): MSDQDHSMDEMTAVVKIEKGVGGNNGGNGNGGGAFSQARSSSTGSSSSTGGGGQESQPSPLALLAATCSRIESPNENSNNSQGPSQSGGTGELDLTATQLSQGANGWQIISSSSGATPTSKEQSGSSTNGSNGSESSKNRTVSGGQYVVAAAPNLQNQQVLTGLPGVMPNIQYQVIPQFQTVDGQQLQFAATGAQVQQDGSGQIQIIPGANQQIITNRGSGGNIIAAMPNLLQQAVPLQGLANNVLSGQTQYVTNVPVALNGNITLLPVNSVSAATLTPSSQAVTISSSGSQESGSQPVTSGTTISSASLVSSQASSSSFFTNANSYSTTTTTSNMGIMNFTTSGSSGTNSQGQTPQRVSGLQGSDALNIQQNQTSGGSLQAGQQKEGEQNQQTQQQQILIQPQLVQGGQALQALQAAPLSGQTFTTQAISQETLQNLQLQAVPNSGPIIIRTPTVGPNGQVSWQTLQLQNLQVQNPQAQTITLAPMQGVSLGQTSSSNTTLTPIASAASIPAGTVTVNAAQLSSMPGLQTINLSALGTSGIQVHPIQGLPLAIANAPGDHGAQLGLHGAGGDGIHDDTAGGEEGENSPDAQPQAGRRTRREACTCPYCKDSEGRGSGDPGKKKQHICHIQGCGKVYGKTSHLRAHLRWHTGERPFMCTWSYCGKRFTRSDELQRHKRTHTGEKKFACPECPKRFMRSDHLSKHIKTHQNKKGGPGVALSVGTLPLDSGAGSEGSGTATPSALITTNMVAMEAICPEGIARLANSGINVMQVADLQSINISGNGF

The nature of test [15]: ATG_SREBP_CIS: Attagene CIS-FACTORIAL HepG2 Assay for human Sterol Regulatory Element Binding (SREBP) (AID 2282962). As to conditions: HepG2 Attagene cis-factorial SREBP reporter, mRNA; actives raise or lower the signal. The procedure, abridged:
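Endogenous factor activity is measured in HepG2 through multiplexed reporter units under cis-element control. Following a 24 h incubation, reporter transcripts are reverse-transcribed, PCR-amplified and sized by capillary electrophoresis; activity is fitted in both directions relative to DMSO.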

Test [16] is described as follows: ATG_TCF_b_cat_CIS: Attagene CIS-FACTORIAL HepG2 Assay for human T-Cell-Factor with beta-catenin (TCF/b-cat) (AID 2282965). The note with it: HepG2 TCF/beta-catenin cis-reporter transcription, actives raise or lower the signal. The procedure, abridged: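 Endogenous transcription factor activity is captured through cis-promoter reporter constructs transiently introduced into human HepG2 liver cells. Induced reporter mRNA is measured after 24 h and fitted bidirectionally relative to DMSO.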

Test [17] can be described thus: ATG_PBREM_CIS: Attagene CIS-FACTORIAL HepG2 Assay for human Phenobarbital-responsive Enhancer Module (PBREM) (AID 2282955). The note with it: HepG2 PBREM cis-reporter, Attagene multiplexed transcription; actives raise or lower the signal. The procedure, abridged: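 Multiplexed cis-reporter readout in human hepatoma HepG2 cells; PBREM-regulated transcript quantified after 24 h exposure by fluorescent RT-PCR fragment analysis. Signal changes up or down fitted relative to DMSO.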

Test [18] in a line: ATG_PPRE_CIS: Attagene CIS-FACTORIAL HepG2 Assay for human Peroxisome Proliferator-activated Response Element (PPRE) (AID 2282958). As to conditions: HepG2 PPRE cis-element reporter, Attagene transcription factor profiling; actives raise or lower the signal. In short, it runs like this: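 DMSO served as negative control and baseline for bidirectional curve fitting. Signal came from PPRE-regulated reporter mRNA in HepG2 cells, measured 24 h post-dosing by RT-PCR, 6-FAM primer extension and capillary electrophoresis.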

The target of test [19] is Signal transducer and activator of transcription 3 (Homo sapiens) (UniProt P40763). Briefly: ATG_STAT3_CIS: Attagene CIS-FACTORIAL HepG2 Assay for human Signal Transducer and Activator of Transcription 3 (STAT3) (AID 2282963). The note with it: HepG2, Attagene cis-factorial STAT3 reporter transcription; actives raise or lower the signal. The procedure, abridged: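 Readout is reporter transcript quantified by RT-PCR and capillary electrophoresis, with 6-FAM primer extension and HpaI digestion. Total RNA is taken 24 h after dosing transiently transfected HepG2 carrying cis-regulated reporter units. Bidirectional fit against DMSO.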
Chain of Signal transducer and activator of transcription 3 (Homo sapiens) (P40763 whole entry, looked up): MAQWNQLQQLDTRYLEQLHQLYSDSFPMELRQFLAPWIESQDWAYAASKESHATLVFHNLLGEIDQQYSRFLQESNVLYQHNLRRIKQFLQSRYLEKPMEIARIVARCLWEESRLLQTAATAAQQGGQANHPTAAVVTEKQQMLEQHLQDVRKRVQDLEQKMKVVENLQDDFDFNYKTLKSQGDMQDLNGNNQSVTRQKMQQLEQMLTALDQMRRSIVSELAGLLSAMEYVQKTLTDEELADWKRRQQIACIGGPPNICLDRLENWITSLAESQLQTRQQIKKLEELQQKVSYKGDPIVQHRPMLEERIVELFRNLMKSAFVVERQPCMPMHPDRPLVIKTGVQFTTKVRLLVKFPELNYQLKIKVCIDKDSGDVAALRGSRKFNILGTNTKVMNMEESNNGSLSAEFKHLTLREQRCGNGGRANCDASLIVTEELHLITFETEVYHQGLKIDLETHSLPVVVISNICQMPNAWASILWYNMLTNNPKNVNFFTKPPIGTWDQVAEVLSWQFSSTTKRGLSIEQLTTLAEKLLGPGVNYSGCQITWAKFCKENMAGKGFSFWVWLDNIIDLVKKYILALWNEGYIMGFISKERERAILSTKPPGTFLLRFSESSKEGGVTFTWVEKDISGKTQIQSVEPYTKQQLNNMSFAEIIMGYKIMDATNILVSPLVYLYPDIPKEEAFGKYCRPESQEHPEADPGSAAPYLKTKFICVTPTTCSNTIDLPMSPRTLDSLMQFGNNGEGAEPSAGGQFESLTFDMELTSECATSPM

A short description of test [20]: ATG_TA_CIS: Attagene CIS-FACTORIAL HepG2 Assay for human TA Basal Promoter (AID 2282964). As to conditions: HepG2 Attagene CIS-factorial TA basal promoter reporter; actives raise or lower the signal. In short, it runs like this:
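Transient MRTU transfection of HepG2 preceded 24 h compound exposure. Reporter mRNA levels were then read by RT-PCR with capillary electrophoresis, and this background-control endpoint was fitted bidirectionally to DMSO.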

Calls of active or inactive are those of the source. How the source made its calls: active means hit-call score of the fitted dose curve at least 0.9, where 1 is the maximum; inactive means score below 0.9.

Chain of Hepatocyte nuclear factor 6 (Homo sapiens) (Q9UBC0 whole entry, looked up): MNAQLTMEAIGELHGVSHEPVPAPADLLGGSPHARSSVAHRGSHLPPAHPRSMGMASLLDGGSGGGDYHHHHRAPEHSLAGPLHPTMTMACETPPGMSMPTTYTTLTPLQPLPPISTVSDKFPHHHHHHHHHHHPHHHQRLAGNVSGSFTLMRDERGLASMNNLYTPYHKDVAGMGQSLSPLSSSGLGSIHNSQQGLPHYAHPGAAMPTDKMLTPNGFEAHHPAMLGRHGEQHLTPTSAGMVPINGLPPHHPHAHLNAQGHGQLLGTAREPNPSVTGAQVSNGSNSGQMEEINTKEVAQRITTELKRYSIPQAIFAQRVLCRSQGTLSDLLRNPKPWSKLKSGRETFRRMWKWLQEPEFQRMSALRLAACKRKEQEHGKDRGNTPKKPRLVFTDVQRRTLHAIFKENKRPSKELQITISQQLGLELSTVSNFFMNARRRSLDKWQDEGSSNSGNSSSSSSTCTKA
Chain of Bile acid receptor (Homo sapiens) (Q96RI1 whole entry, looked up): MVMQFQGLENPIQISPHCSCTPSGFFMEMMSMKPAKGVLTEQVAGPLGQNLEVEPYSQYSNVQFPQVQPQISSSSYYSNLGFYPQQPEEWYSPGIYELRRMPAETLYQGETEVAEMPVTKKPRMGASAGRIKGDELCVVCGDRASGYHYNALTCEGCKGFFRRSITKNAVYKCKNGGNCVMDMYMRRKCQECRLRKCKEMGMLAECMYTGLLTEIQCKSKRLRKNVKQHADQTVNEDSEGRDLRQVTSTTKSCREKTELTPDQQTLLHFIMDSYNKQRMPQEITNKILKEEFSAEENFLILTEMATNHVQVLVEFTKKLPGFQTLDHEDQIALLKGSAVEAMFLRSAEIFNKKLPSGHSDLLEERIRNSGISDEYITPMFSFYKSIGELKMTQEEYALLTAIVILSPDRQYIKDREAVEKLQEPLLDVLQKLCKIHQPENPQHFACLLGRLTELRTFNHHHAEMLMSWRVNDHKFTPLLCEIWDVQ
Chain of Heat shock factor protein 1 (Homo sapiens) (Q00613 whole entry, looked up): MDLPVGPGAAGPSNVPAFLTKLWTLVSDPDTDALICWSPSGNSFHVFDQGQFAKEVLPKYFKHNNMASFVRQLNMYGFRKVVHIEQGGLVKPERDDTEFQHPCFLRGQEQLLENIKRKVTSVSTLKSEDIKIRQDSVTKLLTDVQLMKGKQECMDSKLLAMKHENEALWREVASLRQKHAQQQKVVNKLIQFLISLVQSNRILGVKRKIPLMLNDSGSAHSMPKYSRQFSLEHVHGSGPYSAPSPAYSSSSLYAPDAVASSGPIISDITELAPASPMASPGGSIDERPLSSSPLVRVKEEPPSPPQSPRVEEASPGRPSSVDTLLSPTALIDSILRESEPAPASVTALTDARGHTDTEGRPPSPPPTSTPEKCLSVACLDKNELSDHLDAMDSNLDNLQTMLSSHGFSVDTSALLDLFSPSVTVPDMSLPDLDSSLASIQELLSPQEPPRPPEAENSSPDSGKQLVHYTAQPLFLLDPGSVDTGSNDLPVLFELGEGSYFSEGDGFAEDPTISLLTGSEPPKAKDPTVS

For `Clc1cc(Cl)c(-c2c(Cl)c(Cl)cc(Cl)c2Cl)cc1Cl`, the result in test [1], in test [2], in [3], in [4], in test [5] and in [6] was inactive. Moreover, the compound was classed as inactive in test [7], in [8], in test [10], in test [12], in test [13] and in [16]. The AC50 in [9] was 29.1 µM (active); in test [11] it was 3.45 µM (active); in test [14], 50 µM (active); in [15], 50 µM (active).

Turning to `Cc1c(C2(c3cc(Br)c(O)c(Br)c3C)OS(=O)(=O)c3ccccc32)cc(Br)c(O)c1Br`, the call in test [1], in [2], in test [3], in test [4], in test [5] and in [6] was inactive. For the same compound, the result in [7], in test [8], in test [9], in [17], in test [10] and in [18] was inactive. Moreover, the result in [12], in [13], in test [14], in [15], in test [19] and in test [20] was inactive. The call in [16] was inactive. Moreover, in [11], the AC50 was 11 µM (active).

Turning to `COC(=O)c1ccc([N+](=O)[O-])cc1`, the compound was classed as inactive in test [1], in [2], in [3], in [4], in [5] and in [6]. For the same compound, the call in test [7], in [8], in test [9], in test [17], in test [10] and in test [11] was inactive. Further, the result in test [18], in [13], in test [14], in [15], in [19] and in test [20] was inactive. The result in test [16] was inactive.

As usually defined, the AC50 is the concentration at which the activity in the assay is half-maximal.

(Values after PubChem BioAssay (EPA / NIEHS).)
